In experiment [1] the target is T1, Methionyl-tRNA synthetase, putative (Leishmania donovani (strain BPK282A1)) (UniProt E9BF75).
T1 sequence (whole entry): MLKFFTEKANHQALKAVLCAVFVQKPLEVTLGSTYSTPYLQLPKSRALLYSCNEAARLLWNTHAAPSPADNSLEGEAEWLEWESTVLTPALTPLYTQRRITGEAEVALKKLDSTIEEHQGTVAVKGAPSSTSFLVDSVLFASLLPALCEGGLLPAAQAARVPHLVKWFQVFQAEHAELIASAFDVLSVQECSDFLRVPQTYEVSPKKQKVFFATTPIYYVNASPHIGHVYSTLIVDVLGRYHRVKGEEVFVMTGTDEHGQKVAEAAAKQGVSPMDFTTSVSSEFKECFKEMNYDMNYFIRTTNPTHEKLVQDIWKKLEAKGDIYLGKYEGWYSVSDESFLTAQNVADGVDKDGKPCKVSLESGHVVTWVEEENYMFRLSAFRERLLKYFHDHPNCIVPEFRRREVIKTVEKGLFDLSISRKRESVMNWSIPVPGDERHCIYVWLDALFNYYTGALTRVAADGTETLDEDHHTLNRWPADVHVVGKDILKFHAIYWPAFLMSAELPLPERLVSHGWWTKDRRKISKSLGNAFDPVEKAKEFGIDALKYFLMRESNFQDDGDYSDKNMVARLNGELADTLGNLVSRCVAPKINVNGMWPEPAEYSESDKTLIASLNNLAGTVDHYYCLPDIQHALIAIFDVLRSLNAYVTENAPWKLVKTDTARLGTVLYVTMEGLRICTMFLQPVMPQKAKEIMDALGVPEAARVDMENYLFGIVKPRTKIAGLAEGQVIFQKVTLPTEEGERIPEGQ
In words: Leishmania donovani Methionine tRNA synthetase (LdMetRS):v7. Dose response assay. It counts as functional. Set-up: conc 80 nM, time 150 minutes.

For experiment [2], the target named is AMP-activated protein kinase, AMPK (Homo sapiens) (UniProt P54646+O43741+P54619+Q9UGJ0+Q9Y478+Q13131+Q9UGI9). In words: AMP-dependent Kinase enzyme assay. An in vitro enzyme assay that detects ADP turnover that is directly proportional to AMPK activity. This uses naive AMPK that is activated during the assay with MK-8722. Conditions: 30 µM. On the set-up: scale not given: direction of the effect not stated beside the values. The class given is functional.

Experiment [3] concerns the target Protein translocase subunit SecA (Escherichia coli (strain K12)) (UniProt P10408). Kind of experiment: Assay to Identify E. coli SecA ATPase Inhibitors. Set-up: scale not given: direction of the effect not stated beside the values. The class given is functional. Conditions: 30 µM.
Experiment [4] deals with T2, Ubiquitin-activating enzyme e1, putative (Leishmania donovani (strain BPK282A1)) (UniProt E9BSI1).
T2 sequence (whole entry): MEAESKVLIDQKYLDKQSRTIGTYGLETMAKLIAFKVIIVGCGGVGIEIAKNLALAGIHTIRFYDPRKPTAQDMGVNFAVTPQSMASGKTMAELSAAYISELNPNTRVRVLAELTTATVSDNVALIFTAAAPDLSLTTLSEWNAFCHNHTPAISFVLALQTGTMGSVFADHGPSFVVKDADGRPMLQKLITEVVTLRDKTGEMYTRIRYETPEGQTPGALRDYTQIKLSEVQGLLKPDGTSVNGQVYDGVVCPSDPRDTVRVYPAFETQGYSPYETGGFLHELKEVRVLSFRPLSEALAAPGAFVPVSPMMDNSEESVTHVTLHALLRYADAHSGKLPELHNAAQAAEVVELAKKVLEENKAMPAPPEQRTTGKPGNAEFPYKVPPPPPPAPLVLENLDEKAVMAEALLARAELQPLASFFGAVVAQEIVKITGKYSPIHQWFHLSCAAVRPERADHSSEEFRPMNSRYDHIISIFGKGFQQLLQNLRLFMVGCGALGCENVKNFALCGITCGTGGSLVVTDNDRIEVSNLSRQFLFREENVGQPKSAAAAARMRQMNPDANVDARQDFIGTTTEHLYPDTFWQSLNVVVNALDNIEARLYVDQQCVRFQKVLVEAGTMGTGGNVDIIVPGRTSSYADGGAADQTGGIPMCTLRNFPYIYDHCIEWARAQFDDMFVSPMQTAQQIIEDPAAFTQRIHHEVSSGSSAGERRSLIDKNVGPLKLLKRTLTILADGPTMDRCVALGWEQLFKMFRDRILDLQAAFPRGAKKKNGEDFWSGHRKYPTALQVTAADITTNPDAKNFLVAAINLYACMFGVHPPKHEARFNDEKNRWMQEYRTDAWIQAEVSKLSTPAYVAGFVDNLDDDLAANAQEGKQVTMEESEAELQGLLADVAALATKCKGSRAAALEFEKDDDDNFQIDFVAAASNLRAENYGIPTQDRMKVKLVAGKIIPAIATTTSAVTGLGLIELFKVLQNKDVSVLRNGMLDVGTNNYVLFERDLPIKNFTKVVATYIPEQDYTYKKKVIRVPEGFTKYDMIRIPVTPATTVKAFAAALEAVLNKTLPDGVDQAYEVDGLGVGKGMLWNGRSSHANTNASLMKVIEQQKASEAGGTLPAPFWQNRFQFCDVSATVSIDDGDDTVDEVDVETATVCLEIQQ
Kind of experiment: Leishmania donovani Ubiquitin Activating Enzyme (LdE1). The class given is functional. Set-up: scale not given: direction of the effect not stated beside the values. The conditions noted are these: 30 µM.

The target of experiment [5] is Sialic acid-binding Ig-like lectin 9 (Homo sapiens) (UniProt Q9Y336). Kind of experiment: Hs-Siglec9 ALPHAscreen SOP 20170721. The conditions noted are these: 10 µM. On the set-up: scale not given: direction of the effect not stated beside the values. Background: Bead proximity is the source of the signal in Alpha formats.
The next experiment relates to Trypanosoma cruzi. In words: Trypanosoma cruzi phosphomannomutase and mannose-1-phosphate guanylyltransferase assay. It counts as functional. On the set-up: scale not given: direction of the effect not stated beside the values. Conditions: 10 µM.
Experiment [6] addresses T3, Arginase-2, mitochondrial (Homo sapiens) (UniProt P78540).
T3 sequence (whole entry): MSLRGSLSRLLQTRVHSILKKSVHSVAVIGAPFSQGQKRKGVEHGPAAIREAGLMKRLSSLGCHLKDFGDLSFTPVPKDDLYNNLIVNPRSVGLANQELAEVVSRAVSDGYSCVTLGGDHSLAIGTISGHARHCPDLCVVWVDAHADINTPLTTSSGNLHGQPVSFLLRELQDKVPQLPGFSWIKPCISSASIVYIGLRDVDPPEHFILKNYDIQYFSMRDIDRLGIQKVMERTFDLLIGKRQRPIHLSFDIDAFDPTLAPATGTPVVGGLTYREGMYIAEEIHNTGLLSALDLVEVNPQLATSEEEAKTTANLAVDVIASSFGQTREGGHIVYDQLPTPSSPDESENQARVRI
Kind of experiment: in vitro enzyme assay to detect the production of urea directly proportional to the activity of Arginase II. It counts as functional. Set-up: scale not given: in the data most compounds retested in dose-response had high values. The conditions noted are these: 33.3 µM.

For experiment [7], the target named is T4, Proteasome subunit beta (Trypanosoma cruzi) (UniProt O96673).
T4 sequence (whole entry): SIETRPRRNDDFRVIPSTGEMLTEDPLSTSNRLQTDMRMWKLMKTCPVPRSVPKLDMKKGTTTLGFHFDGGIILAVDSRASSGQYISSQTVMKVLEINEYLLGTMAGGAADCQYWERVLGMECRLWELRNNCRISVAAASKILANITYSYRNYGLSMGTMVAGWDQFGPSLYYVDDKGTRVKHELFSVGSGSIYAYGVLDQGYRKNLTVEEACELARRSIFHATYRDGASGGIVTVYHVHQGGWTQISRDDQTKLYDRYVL
In words: Trypanosoma cruzi proteasome chymotrypsin-like activity (TcProtChymo) assay. It counts as functional. Set-up: scale not given: in the data most compounds retested in dose-response had high values. Conditions: 9.37 µM.

A further experiment is filed under the species Homo sapiens. Kind of experiment: To identify inhibition of the IFN signalling (Jak-Stat) pathway via expression of an eGFP reporter gene under the control of an IFN-stimulated response element (ISRE) containing MxA promoter. It counts as functional. Set-up: scale not given: direction of the effect not stated beside the values. The conditions noted are these: 30 µM. Background: Reporter assays use an easily measured gene product as a stand-in for the process of interest.

The target of experiment [8] is T5, Tyrosyl-tRNA synthetase, putative (Trypanosoma cruzi (strain CL Brener)) (UniProt Q4DSP6).
T5 sequence (whole entry): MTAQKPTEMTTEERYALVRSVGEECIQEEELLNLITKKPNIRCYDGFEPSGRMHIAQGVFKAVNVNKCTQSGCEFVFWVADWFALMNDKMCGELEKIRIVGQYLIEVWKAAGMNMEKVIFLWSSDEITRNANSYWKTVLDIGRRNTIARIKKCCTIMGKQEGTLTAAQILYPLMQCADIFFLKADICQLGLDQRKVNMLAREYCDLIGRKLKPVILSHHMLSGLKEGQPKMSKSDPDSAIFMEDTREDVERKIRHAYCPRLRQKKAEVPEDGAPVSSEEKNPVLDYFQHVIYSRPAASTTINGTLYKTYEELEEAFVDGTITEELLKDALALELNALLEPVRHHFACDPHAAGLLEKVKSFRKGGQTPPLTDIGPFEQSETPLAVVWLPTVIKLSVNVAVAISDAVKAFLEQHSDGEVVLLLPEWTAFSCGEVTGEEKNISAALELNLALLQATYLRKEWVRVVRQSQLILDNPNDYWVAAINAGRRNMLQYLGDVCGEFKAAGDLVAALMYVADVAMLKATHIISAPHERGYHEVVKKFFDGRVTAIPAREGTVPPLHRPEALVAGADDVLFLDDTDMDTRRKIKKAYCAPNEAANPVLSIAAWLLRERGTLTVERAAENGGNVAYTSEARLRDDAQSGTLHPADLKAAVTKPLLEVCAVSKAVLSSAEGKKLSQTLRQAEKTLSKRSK
In words: Trypanosoma cruzi tyrosyl tRNA synthetase (TcYRS) _High Tyrosine SOP. It counts as functional. Set-up: scale not given: in the data most compounds retested in dose-response had high values. The conditions noted are these: 30 µM.

Experiment [9] addresses T5, Tyrosyl-tRNA synthetase, putative (Trypanosoma cruzi (strain CL Brener)). Kind of experiment: Trypanosoma cruzi tyrosyl tRNA synthetase (TcYRS) SOP. Set-up: scale not given: direction of the effect not stated beside the values. The class given is functional. Conditions: 30 µM.
For experiment [10], the target named is Chromo domain-containing protein 1 (Saccharomyces cerevisiae (strain ATCC 204508 / S288c) (Baker's yeast)) (UniProt P32657). Kind of experiment: ScCHD-1 Enzyme Inhibition Assay. Set-up: scale not given: in the data most compounds retested in dose-response had high values. The conditions noted are these: 30 µM. It counts as functional.

For part of these data: Potency and affinity values are given separately.

Chain of Sialic acid-binding Ig-like lectin 9 (Homo sapiens) (Q9Y336 whole entry): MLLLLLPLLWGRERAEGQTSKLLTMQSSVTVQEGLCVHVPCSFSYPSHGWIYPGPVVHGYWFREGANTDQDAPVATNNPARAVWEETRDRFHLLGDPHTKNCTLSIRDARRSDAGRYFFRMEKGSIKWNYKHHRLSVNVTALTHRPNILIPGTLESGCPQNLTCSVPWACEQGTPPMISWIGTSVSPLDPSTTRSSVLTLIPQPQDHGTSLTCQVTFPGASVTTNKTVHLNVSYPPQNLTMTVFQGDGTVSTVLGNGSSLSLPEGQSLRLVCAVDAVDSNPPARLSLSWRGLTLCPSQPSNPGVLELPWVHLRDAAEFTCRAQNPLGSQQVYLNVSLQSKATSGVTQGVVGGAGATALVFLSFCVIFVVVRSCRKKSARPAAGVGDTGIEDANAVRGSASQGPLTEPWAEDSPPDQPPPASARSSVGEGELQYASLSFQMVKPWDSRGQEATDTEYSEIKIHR
Chain of Protein translocase subunit SecA (Escherichia coli (strain K12)) (P10408 whole entry): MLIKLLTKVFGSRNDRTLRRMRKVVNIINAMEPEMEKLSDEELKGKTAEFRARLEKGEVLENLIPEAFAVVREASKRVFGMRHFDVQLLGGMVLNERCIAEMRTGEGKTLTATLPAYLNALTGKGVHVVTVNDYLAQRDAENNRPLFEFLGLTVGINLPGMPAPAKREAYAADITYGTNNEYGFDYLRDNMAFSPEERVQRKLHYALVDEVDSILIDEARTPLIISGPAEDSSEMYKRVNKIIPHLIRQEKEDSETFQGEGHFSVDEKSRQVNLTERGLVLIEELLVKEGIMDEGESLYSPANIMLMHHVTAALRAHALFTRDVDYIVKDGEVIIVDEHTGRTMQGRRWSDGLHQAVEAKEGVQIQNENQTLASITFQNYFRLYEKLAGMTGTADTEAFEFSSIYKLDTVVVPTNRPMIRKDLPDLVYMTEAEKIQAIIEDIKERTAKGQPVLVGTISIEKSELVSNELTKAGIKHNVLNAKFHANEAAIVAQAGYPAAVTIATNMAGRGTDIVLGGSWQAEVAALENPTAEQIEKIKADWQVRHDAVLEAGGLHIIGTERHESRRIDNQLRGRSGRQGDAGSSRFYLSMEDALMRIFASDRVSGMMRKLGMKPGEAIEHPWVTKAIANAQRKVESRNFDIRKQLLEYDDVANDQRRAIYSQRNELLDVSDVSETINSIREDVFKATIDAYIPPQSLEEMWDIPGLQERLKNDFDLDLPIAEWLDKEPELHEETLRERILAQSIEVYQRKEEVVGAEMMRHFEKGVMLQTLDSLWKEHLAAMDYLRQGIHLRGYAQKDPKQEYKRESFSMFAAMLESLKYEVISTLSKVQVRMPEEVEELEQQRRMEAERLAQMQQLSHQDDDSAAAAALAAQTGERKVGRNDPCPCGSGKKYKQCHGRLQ
Chain of Chromo domain-containing protein 1 (Saccharomyces cerevisiae (strain ATCC 204508 / S288c) (Baker's yeast)) (P32657 whole entry, the tested form may be a part): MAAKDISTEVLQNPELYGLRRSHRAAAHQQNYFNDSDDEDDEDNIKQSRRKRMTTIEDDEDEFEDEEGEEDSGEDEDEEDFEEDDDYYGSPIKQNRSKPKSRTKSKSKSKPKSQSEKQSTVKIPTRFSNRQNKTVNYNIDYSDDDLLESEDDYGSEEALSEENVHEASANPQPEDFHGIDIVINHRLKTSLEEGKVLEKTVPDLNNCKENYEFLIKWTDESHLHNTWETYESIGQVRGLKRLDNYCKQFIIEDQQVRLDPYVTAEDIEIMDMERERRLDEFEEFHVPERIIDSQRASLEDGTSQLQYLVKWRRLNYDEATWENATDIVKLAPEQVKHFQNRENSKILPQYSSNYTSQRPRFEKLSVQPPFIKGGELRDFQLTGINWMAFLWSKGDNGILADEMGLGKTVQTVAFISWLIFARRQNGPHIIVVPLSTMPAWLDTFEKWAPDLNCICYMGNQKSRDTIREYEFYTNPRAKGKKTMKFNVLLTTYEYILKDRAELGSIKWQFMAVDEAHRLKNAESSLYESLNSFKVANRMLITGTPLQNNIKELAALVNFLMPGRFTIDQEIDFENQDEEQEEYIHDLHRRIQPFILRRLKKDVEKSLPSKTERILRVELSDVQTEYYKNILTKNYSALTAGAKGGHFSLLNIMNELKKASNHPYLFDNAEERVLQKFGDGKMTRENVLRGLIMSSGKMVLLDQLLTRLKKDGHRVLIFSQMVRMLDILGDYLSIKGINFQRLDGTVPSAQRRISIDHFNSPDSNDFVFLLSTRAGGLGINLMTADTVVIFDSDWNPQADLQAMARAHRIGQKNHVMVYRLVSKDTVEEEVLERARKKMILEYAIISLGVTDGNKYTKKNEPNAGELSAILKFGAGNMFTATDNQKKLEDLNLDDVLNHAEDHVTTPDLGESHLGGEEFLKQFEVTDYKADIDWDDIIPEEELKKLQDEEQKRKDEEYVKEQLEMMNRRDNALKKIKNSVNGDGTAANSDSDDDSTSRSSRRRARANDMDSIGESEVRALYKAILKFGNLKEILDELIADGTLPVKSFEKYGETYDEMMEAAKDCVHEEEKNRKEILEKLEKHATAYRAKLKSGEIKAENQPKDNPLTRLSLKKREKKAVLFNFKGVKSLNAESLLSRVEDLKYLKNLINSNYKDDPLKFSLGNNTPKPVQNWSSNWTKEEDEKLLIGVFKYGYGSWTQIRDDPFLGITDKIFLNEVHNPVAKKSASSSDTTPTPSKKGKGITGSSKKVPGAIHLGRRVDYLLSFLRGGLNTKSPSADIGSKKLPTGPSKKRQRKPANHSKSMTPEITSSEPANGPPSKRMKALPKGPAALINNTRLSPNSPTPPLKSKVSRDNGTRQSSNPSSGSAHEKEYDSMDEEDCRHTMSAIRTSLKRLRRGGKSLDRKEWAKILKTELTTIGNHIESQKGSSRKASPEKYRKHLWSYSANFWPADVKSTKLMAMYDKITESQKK

Turning to `O=C(NCc1cnn2cccnc12)c1cccc(CC2CCNCC2)c1`, the PXC50 in experiment [1] (BOTTOM 2.141206025, HILLSLOPE 1.62116593, MAX_EFFECT 62.52189142, TOP 100.0) came out at 4.14; in [1] (BOTTOM 2.892347169, HILLSLOPE 1.976450586, MAX_EFFECT 93.87755102, TOP 100.0), 4.43; in [1] (BOTTOM 5.673984802, HILLSLOPE 1.822868055, MAX_EFFECT 90.57971014, TOP 100.0), 4.44. The Percent Effect in experiment [2] was determined as 2.98%.

As to `CC(=O)N1CCN(c2ccc3ccc(C(=O)NC4CCCC4)cn23)CC1`, the PXC50 in experiment [1] (BOTTOM 0.0163, HILLSLOPE 3.098457383, MAX_EFFECT 65.01650165, TOP 63.35125002) stood at 4.68; in experiment [1] (BOTTOM 1.065846223, HILLSLOPE 1.103958369, MAX_EFFECT 61.67400881, TOP 100.0), 4.54; in [1] (BOTTOM 3.194533203, HILLSLOPE 3.014598033, MAX_EFFECT 67.98418972, TOP 64.53848237), 4.96; in [1] (BOTTOM 4.030962781, HILLSLOPE 1.885788534, MAX_EFFECT 71.11111111, TOP 74.41524471), 4.79; in experiment [1] (BOTTOM 4.940042643, HILLSLOPE 1.835166553, MAX_EFFECT 81.72043011, TOP 100.0), 4.36; in [1] (BOTTOM 5.527382632, HILLSLOPE 1.355052942, MAX_EFFECT 67.14876033, TOP 100.0), 4.56. Also, the PXC50 in [1] (BOTTOM 8.593441039, HILLSLOPE 3.55536171, MAX_EFFECT 67.39130435, TOP 63.3453536) was found to be 4.8. The Percent Effect in experiment [3] is -2.65%; in experiment [4], 14.3%; in experiment [5], 3.54%; with Trypanosoma cruzi, -0.563%; in experiment [6] it was 1.37%; in experiment [7], 12.4%. Besides, the Percent Effect in the experiment listed under Homo sapiens was 8.76%; in experiment [8], 31.9%; in experiment [9] it was 15%; in experiment [10], -4.27%.

(Values after ChEMBL document CHEMBL3988442, “University of Dundee, Small-Polar-MMV Screening Library” (2021).)
